Assay outcomes from PubChem.
CtBP-E1A inh: blocks the CtBP interaction with E1A; AlphaScreen GST-E1A/His-CtBP binding, 1536-well; stronger effect = lower value; activity change, % (test concentration not listed); 340,000 compounds, 0.49% hits; AID 651724; in the data active means activity change below about -65%; inconclusive means mostly about -30% to -63%; further: on the % scale 0 is the no-effect control and ±100 the full control effect
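Steps: dispense buffer (Tris pH 8.0, NaCl 300 mM, TCEP 1 mM, BSA, Tween 20); add 5X protein mix (GST-E1A, His-CtBP, 125 nM each); pin 23 nL compound; 2 h at 37 °C, dark; add 5X beads (50 ug/mL); 1 h; read.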
CBFb RUNX1 block: CBF-beta/RUNX1 interaction disruption | AID 1477 | 230,000 tested, under 10 active | AlphaScreen CBFb-His/RUNX1-biotin binding, biochemical | Potency, µM (doses to about 59.8 µM), without a hit: at the top dose activity, negative = inhibition, hits mostly inhibitors | Q01196+Q13951; further: % of control where 0% means no effect
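Room-temperature protein-protein interaction test with 30 nM each of His-tagged CBF-beta and biotinylated RUNX1, 15 min with compound, then 90 min with nickel plus streptavidin beads. Signal read in AlphaScreen mode.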
RORgamma inh: inhibitors of mouse ROR gamma transcriptional activity. AID 2551. 310,000 compounds, 5.4% hits. P51450. Potency, µM (top dose mostly 53.6 µM), inactives show top-dose activity change, negative = inhibition, most hits filed as inhibitors. Drosophila S2 Gal4-RORgamma UAS-luciferase reporter, 20 h; further: potency means the concentration at half of the fitted maximal effect; on the % scale 0 is the no-effect control and ±100 the full control effect; nearly all actives have a fitted effect of over 60% in size
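Read-out: Photinus luciferase luminescence; inhibitors lower reporter signal. Insect Schneider cells with Gal4-ROR gamma fusion under metallothionein promoter, UAS reporter; 700 uM final copper sulfate induction, 20 hr, ambient temperature.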
Six1-Eya2 inh: blocks human Six1 binding to Eya2. Q15475+O00167. AlphaScreen GST-Six1/His-Eya2 binding, biochemical; stronger effect = lower value. activity change, % (concentration not given with the values). 360,000 compounds, 0.56% hits. AID 651725; in the data active means activity change below about -65%; inconclusive means mostly about -30% to -63%; further: on the % scale 0 is the no-effect control and ±100 the full control effect
Target sequence (O00167 whole entry, looked up): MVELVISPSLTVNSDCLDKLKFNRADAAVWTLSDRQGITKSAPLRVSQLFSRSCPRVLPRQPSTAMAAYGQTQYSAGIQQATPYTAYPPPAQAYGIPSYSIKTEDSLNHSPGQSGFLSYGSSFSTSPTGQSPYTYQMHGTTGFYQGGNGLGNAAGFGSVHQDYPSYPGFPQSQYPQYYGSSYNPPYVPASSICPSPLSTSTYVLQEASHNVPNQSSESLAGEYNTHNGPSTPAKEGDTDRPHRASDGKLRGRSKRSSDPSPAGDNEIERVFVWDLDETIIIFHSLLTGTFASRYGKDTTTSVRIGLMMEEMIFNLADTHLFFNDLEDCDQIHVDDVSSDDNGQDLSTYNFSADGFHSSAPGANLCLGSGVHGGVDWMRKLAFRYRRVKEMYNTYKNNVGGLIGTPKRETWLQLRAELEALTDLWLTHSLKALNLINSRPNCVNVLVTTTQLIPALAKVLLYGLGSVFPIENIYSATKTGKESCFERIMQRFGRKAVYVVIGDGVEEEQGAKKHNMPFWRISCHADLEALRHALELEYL
Target sequence (Q15475 whole entry, looked up): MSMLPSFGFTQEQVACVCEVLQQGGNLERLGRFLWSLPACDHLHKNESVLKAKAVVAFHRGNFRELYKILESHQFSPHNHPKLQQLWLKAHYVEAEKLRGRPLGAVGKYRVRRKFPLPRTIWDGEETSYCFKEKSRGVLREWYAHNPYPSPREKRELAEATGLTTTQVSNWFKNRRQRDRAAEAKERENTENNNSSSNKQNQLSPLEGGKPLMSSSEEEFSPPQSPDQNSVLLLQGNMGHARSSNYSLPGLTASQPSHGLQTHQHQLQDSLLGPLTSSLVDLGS
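Compounds are tested against tagged Six1 and Eya2 proteins bridged by glutathione donor and nickel acceptor beads; after a one-hour incubation at 37 °C without light, AlphaScreen emission is recorded.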
Gal4-VP16 FLuc: inhibits Gal4-VP16 luciferase reporter, ROR gamma counter-screen; Drosophila S2 Gal4-VP16 UAS-luciferase, luminescence, 20 h; Potency, µM (doses to about 53.6 µM), for inactives: at the top dose activity, negative = inhibition, usual class: inhibitors; 310,000 compounds, 3.5% hits;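 further: Gal4-VP16 expression switched on by copper sulfate through the metallothionein promoter; potency means the concentration at half of the fitted maximal effect; on the % scale 0 is the no-effect control and ±100 the full control effect; nearly all actives have a fitted effect of over 50% in size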
MBNL1 CUG block: blocks human MBNL1 binding to CUG repeat RNA. Potency, µM (top dose mostly 57.5 µM), for inactives: top-dose activity change, negative = inhibition, most hits filed as inhibitors. AID 2675. Q9NR56. TR-FRET MBNL1-His/biotin-(CUG)12 binding, 665/545 ratio. 280,000 compounds, 0.036% hits; active means well fitted inhibition curve with a large enough effect in the signal ratio, with a control signal flat, not every such curve was filed as active; inconclusive means small, poorly fitted or top-dose-only effect, or effect the other way, or a change in a side signal; inactive means no such curve, though single readings can be large or run the other way; the % refers to the signal ratio; further: potency means the concentration at half of the fitted maximal effect; on the % scale 0 is the no-effect control and ±100 the full control effect
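Compound titration spanned 92 nM–58 uM against the MBNL1-His/biotin-(CUG)12 complex. After 60 min at room temperature with 5 nM streptavidin-XL665 and 0.055 ng/ul terbium anti-His, ratiometric 665/545 nm emission (Ex 340 nm) normalized to controls.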
An asterisk follows results filed as active; [ ] = another dose, or the depositor's remark. A selection: hits, their analogues and other compounds. The true share with any hit is near 5.5%. Unless noted, the call rests on the fitted dose curve; in most records, active means well fitted curve in the direction sought with a large enough effect; inconclusive means small, poorly fitted or top-dose-only effect, or another doubt; inactive means no such curve, though single readings can be large; an effect the other way counts as inactive or inconclusive.

For O=C1CC(C2CCCO2)C(=O)N1c1ccc(Cl)c(Cl)c1 (stereo unspecified) the results were CtBP-E1A inh 5, CBFb RUNX1 block 2%, RORgamma inh inconclusive, Six1-Eya2 inh 0, Gal4-VP16 FLuc 11µM* and MBNL1 CUG block 0%.
COc1ccccc1-c1nnc(NC(=O)c2ccc(S(=O)(=O)N(C)C)cc2)o1 was read as CtBP-E1A inh -2, CBFb RUNX1 block -1%, RORgamma inh 0.71µM*, Six1-Eya2 inh -27, Gal4-VP16 FLuc 0.63µM* and MBNL1 CUG block 7%.
Cc1cc(C)n2c(nc3ccccc32)c1C(=O)NN was read as CtBP-E1A inh -1, CBFb RUNX1 block 2%, RORgamma inh -43%, Six1-Eya2 inh 2 and Gal4-VP16 FLuc -10%.
Screening Nc1nc(SCC(=O)c2ccc(Cl)cc2)c2ncn(C3OC(CO)C(O)C3O)c2n1 (stereo unspecified) returned CtBP-E1A inh 2 and Six1-Eya2 inh -3.
Cc1nn2c(nc(N3CCCCC3)c3ccccc32)c1C=O was read as CtBP-E1A inh 0, CBFb RUNX1 block 2%, RORgamma inh inconclusive, Six1-Eya2 inh -8, Gal4-VP16 FLuc -21% and MBNL1 CUG block -6%.
CC(=O)NC(c1cccc(F)c1)c1nc(-c2cccc(C(C)C)c2)cs1 (stereo unspecified) was read as CtBP-E1A inh 1 and Six1-Eya2 inh 0.
Screening O=c1c2nc(Br)n([C@@H]3O[C@@H]4CO[P@@](O)(=S)O[C@H]4[C@H]3O)c2nc2[nH]c(-c3ccccc3)cn12 returned CBFb RUNX1 block 7%, RORgamma inh 1% and Gal4-VP16 FLuc -10%.
For CCCC(NC(=O)CCc1c(C)c2cc3c4c(oc3c(C)c2oc1=O)CCCC4)C(=O)O (stereo unspecified) the results were CtBP-E1A inh inconclusive, RORgamma inh 0.79µM*, Six1-Eya2 inh -28, Gal4-VP16 FLuc -23% and MBNL1 CUG block -2%.
`N#Cc1cc2ccccc2nc1SCc1ccccn1` gave CtBP-E1A inh 8, CBFb RUNX1 block 14%, RORgamma inh 6.3µM*, Six1-Eya2 inh 2, Gal4-VP16 FLuc inconclusive and MBNL1 CUG block 23%.
COC(=O)C1=C(C)N(CC2CC2)C(=O)N[C@H]1CCc1ccccc1 was read as CBFb RUNX1 block -6%, RORgamma inh -12% and Gal4-VP16 FLuc -10%.
`COc1ccc2c(c1)c(=O)oc1cc(OCC(=O)N3CCCC(C)C3)ccc12` (stereo unspecified) gave CtBP-E1A inh -28, CBFb RUNX1 block -12%, RORgamma inh -29%, Six1-Eya2 inh -25, Gal4-VP16 FLuc 10µM* and MBNL1 CUG block 5%.
CC(C)(C)C1CCc2c(sc(N)c2C(N)=O)C1 (stereo unspecified) was read as CtBP-E1A inh 5, CBFb RUNX1 block -19%, RORgamma inh 0%, Six1-Eya2 inh 1, Gal4-VP16 FLuc 16µM* and MBNL1 CUG block 24%.
`Cc1ccc(S(=O)(=O)NC(=O)Nc2ccc(C)cn2)cc1` gave CtBP-E1A inh 7, RORgamma inh 13%, Six1-Eya2 inh 11, Gal4-VP16 FLuc -14% and MBNL1 CUG block 2%.
For COc1ccc(N2CCC(CNC(=O)Nc3ccc(Cl)cc3)C2)cc1 (stereo unspecified) the results were CBFb RUNX1 block -21%, RORgamma inh inconclusive, Six1-Eya2 inh inconclusive, Gal4-VP16 FLuc -3% and MBNL1 CUG block 4%.
NS(=O)(=O)c1ccc(CCNC(=O)CSc2nc3ccsc3c(=O)n2CCCCCC(=O)O)cc1 was read as CtBP-E1A inh 0, CBFb RUNX1 block 1%, RORgamma inh 7.9µM*, Six1-Eya2 inh 3, Gal4-VP16 FLuc -4% and MBNL1 CUG block -12%.
Screening CCCCC(=O)Nc1ccc(Cl)cn1 returned CtBP-E1A inh 6, CBFb RUNX1 block -11%, RORgamma inh 43%, Six1-Eya2 inh 7, Gal4-VP16 FLuc 1% and MBNL1 CUG block 0%.
`O=C(N/N=C/c1ccccn1)c1cc(-c2ccc(Br)cc2)nc2ccccc12` gave CtBP-E1A inh -1, CBFb RUNX1 block -2%, RORgamma inh 0.63µM*, Six1-Eya2 inh 2, Gal4-VP16 FLuc 1.1µM* and MBNL1 CUG block -7%.
For O=C(CCCN1C(=O)/C(=C/c2ccccc2)SC1=S)NCCCn1ccnc1 the results were CtBP-E1A inh -10, RORgamma inh 5µM*, Six1-Eya2 inh -4, Gal4-VP16 FLuc 4.5µM* and MBNL1 CUG block inconclusive.
For Cc1c(C(=O)OCC(=O)NC2CC2)oc2ccc(Br)cc12 the results were CtBP-E1A inh -1 and Six1-Eya2 inh 5.
Screening COCOc1ccc(Br)cc1C(=O)[C@H]1O[C@H]1c1cccc(OC)c1 returned CBFb RUNX1 block 15%[13.1 µM], RORgamma inh 3%[10 µM] and Gal4-VP16 FLuc 1%[10 µM].
For CC(=O)N(Cc1ccc(F)cc1)C1=C(NCc2ccccc2)C(=O)c2ccccc2C1=O the results were CtBP-E1A inh inconclusive, CBFb RUNX1 block inconclusive, RORgamma inh 13µM*, Six1-Eya2 inh -27, Gal4-VP16 FLuc inconclusive and MBNL1 CUG block inconclusive.
Cc1cc(OCC(=O)NCC2CCC(C(=O)O)CC2)c2c(C)c(Cc3ccccc3)c(=O)oc2c1 (stereo unspecified) was read as CtBP-E1A inh 2, RORgamma inh 32%, Six1-Eya2 inh 0, Gal4-VP16 FLuc -4% and MBNL1 CUG block 5%.
`COC(=O)c1ccccc1NC(=S)NC(=O)C1CC1` gave CtBP-E1A inh 2, CBFb RUNX1 block -5%, RORgamma inh 13µM*, Six1-Eya2 inh -2, Gal4-VP16 FLuc -20% and MBNL1 CUG block -8%.
Screening O=C(CCC(=O)Nc1ccc(F)cc1)N/N=C/c1ccccc1O returned CtBP-E1A inh inconclusive, CBFb RUNX1 block -17%, RORgamma inh 14µM*, Six1-Eya2 inh inconclusive, Gal4-VP16 FLuc -24% and MBNL1 CUG block 3%.
`CCOc1ccc(CCNC(=O)Cn2nc(C)c3c(C)n(-c4ccccc4)nc3c2=O)cc1` gave CtBP-E1A inh 0, RORgamma inh 15%, Six1-Eya2 inh -2, Gal4-VP16 FLuc 3% and MBNL1 CUG block 6%.
`CC(C)NC(=O)CC(=O)N/N=C/c1ccc(F)cc1` gave CtBP-E1A inh 19, CBFb RUNX1 block 5%, RORgamma inh 8%, Six1-Eya2 inh 3, Gal4-VP16 FLuc 2% and MBNL1 CUG block 3%.
Screening CCOc1ccc2nc(NC(=O)CSc3ccc(Cl)cc3)sc2c1 returned CtBP-E1A inh 2, CBFb RUNX1 block -2%, RORgamma inh 11µM*, Six1-Eya2 inh 1, Gal4-VP16 FLuc inconclusive and MBNL1 CUG block 2%.
For Cc1cccc(C)c1NC(=S)N(Cc1ccccc1)Cc1cccnc1 the results were CtBP-E1A inh -13, CBFb RUNX1 block -1%, RORgamma inh inconclusive, Six1-Eya2 inh 6, Gal4-VP16 FLuc 12% and MBNL1 CUG block -10%.
O=C(Nc1cccc(Cl)c1)c1ccc(F)c(S(=O)(=O)NCc2cccs2)c1 was read as CtBP-E1A inh -16, CBFb RUNX1 block -7%, RORgamma inh 15%, Six1-Eya2 inh -11, Gal4-VP16 FLuc 20µM* and MBNL1 CUG block 5%.
